Consider 9 compounds from PubChem BioAssay (NCI).

Some test systems named below: MOLT-4 leukemia; SR leukemia; RPMI-8226 leukemia; OVCAR-8 ovarian; OVCAR-5 ovarian; OVCAR-4 ovarian; SK-OV-3 ovarian; IGROV1 ovarian; HS 578T breast; NCI/ADR-RES ovarian; T-47D breast; BT-549 breast; SW-620 colon; MCF7 breast; HCT-116 colon; HCC-2998 colon; KM12 colon; OVCAR-3 ovarian; MDA-MB-435 melanoma.
What all share (assay): NCI-60 one-dose screen, 48 h (100 = growth as untreated, 0 = no growth, -100 = all killed)
Common to all, as to settings: 10 µM unless noted

The panel holds about 83,000 compounds, 20% with a hit somewhere; the sample as a whole holds those more often.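 Each cell line was grown in a 96-well plate and treated with one concentration of compound for 48 hours. Values below 10 were considered active.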 Values without a mark were called inactive. Calls of active or inactive are those of the source.

`CO[C@H](C(=O)O)[C@@H]1Cc2cc3cc(OC4CC(OC5CC(O)C(O)C(C)O5)C(O)C(C)O4)c(C)c(O)c3c(O)c2C(=O)[C@H]1OC1CC(OC2CC(OC3CC(C)(O)C(O)C(C)O3)C(O)C(C)O2)C(O)C(C)O1` (stereo partly specified): the growth in the assay on MOLT-4 leukemia was 1.78% (active); in the assay with SR leukemia, 10.4%; in the assay on RPMI-8226 leukemia, 6.67% (active); in the assay on OVCAR-8 ovarian it was 13.5%; with OVCAR-5 ovarian, 17.6%; in the assay with OVCAR-4 ovarian, 19.7%. Also, the growth in the assay with SK-OV-3 ovarian is 23.7%; in the assay on IGROV1 ovarian it was 35.4%; in the assay on HS 578T breast, -1.09% (active); in the assay on NCI/ADR-RES ovarian, 74%; in the assay with T-47D breast it was 12.8%; in the assay with BT-549 breast, -41.9% (active). The growth in the assay with SW-620 colon is 19.1%; with MCF7 breast, 7.44% (active); in the assay on HCT-116 colon it was 6.04% (active); in the assay on HCC-2998 colon, -37.8% (active); with KM12 colon, 7.07% (active).
With `N#C[Se]CCN1C(=O)c2ccccc2C1=O`, the growth with MOLT-4 leukemia was 17.4%; in the assay with SR leukemia it was 27.7%; in the assay on RPMI-8226 leukemia, 59.5%; with OVCAR-8 ovarian, 30.3%; with OVCAR-5 ovarian, 41.4%; with OVCAR-4 ovarian, 67.4%. Further, the growth with SK-OV-3 ovarian is 56.4%; in the assay with IGROV1 ovarian it was 26.1%; in the assay with HS 578T breast, 21.9%; with NCI/ADR-RES ovarian, 9.97% (active); with T-47D breast, 49.9%; in the assay with BT-549 breast, 34.3%. For the same compound, the growth is 23.9% in the assay on SW-620 colon; 25.4% with MCF7 breast; 9.26% (active) with HCT-116 colon; 53.1% with HCC-2998 colon; 43% in the assay with KM12 colon.
For the compound `CC1CN1CCCCN1CC1C` (stereo unspecified), the growth in the assay with MOLT-4 leukemia was 86.2%; in the assay with SR leukemia it was 81.5%; with RPMI-8226 leukemia, 94.4%; in the assay with OVCAR-8 ovarian, 102%; with OVCAR-5 ovarian, 102%; in the assay with OVCAR-4 ovarian, 112%. Besides, the growth is 103% with SK-OV-3 ovarian; 107% with IGROV1 ovarian; 103% in the assay on OVCAR-3 ovarian; 108% with NCI/ADR-RES ovarian; 101% in the assay with T-47D breast; 103% in the assay on BT-549 breast. Moreover, the growth in the assay on MDA-MB-435 melanoma is 111%; in the assay on SW-620 colon, 105%; in the assay on MCF7 breast, 93.8%; in the assay with HCT-116 colon it was 95.7%; in the assay with HCC-2998 colon, 94.2%; in the assay on KM12 colon, 104%.
Turning to `CCC1CN1CCCCN1CC1CC` (stereo unspecified), the growth in the assay with MOLT-4 leukemia was 108%; in the assay on SR leukemia, 104%; with RPMI-8226 leukemia, 102%; with OVCAR-8 ovarian, 101%; with OVCAR-5 ovarian, 102%; with OVCAR-4 ovarian, 102%. Moreover, the growth in the assay with SK-OV-3 ovarian was 110%; in the assay with IGROV1 ovarian, 102%; in the assay with OVCAR-3 ovarian it was 107%; in the assay on NCI/ADR-RES ovarian it was 103%; in the assay with T-47D breast, 92.1%; in the assay with BT-549 breast, 103%. The growth with MDA-MB-435 melanoma was 93.7%; in the assay with SW-620 colon, 105%; with MCF7 breast it was 99.8%; in the assay on HCT-116 colon it was 98.7%; in the assay with HCC-2998 colon, 100%; with KM12 colon it was 106%.
Turning to `O=C1OCCC1Br` (stereo unspecified), the growth in the assay with MOLT-4 leukemia is 107%; in the assay with SR leukemia, 92.3%; with RPMI-8226 leukemia, 97.2%; in the assay with OVCAR-8 ovarian, 96.2%; in the assay with OVCAR-5 ovarian, 104%; in the assay with OVCAR-4 ovarian it was 107%. The growth in the assay on SK-OV-3 ovarian was 99.4%; with IGROV1 ovarian it was 110%; in the assay on OVCAR-3 ovarian it was 112%; in the assay with NCI/ADR-RES ovarian, 106%; in the assay on T-47D breast, 105%; in the assay on BT-549 breast, 85.3%. In addition, the growth in the assay on SW-620 colon is 103%; in the assay with MCF7 breast, 101%; with HCT-116 colon, 103%; in the assay on HCC-2998 colon it was 102%; with KM12 colon, 108%.
Take `COc1cc(NC(C)CCCNC2CN3CCC2CC3)c2ncccc2c1` (stereo unspecified): the growth in the assay on MOLT-4 leukemia was 74.2%; with SR leukemia it was 84.9%; in the assay with RPMI-8226 leukemia it was 72.9%; in the assay on OVCAR-8 ovarian it was 75.9%; in the assay with OVCAR-5 ovarian, 92.8%; in the assay on SK-OV-3 ovarian, 93.4%. Also, the growth in the assay on IGROV1 ovarian is 69.1%; in the assay on OVCAR-3 ovarian it was 11%; in the assay on HS 578T breast it was 65.2%; with NCI/ADR-RES ovarian, 96.9%; with T-47D breast it was 69.9%; in the assay on BT-549 breast, 86%. Moreover, the growth was 94.3% in the assay with MDA-MB-435 melanoma; 72.6% in the assay with SW-620 colon; 0.157% (active) in the assay with MCF7 breast; 66.4% with HCT-116 colon; 75.4% with HCC-2998 colon; 85.5% in the assay on KM12 colon.
Regarding `O=c1[nH]cc(N(CCCl)CCCl)c(=O)[nH]1`, the growth is 15.3% in the assay with MOLT-4 leukemia; 10.4% with SR leukemia; 77.8% in the assay with RPMI-8226 leukemia; 70.1% in the assay on OVCAR-5 ovarian; 105% in the assay on OVCAR-4 ovarian; 93.3% with SK-OV-3 ovarian. Further, the growth in the assay with IGROV1 ovarian was 50.2%; in the assay on OVCAR-3 ovarian it was 98.5%; with HS 578T breast, 87.8%; in the assay with NCI/ADR-RES ovarian, 66.3%; with T-47D breast, 53%; in the assay with BT-549 breast, 81.5%. Also, the growth is 86.5% with MDA-MB-435 melanoma; 71.8% in the assay with SW-620 colon; 53.1% with MCF7 breast; 78.8% in the assay with HCT-116 colon; 61.6% with HCC-2998 colon; 86.5% in the assay with KM12 colon.
`ClCCN(CCCl)c1ccc(-n2cnc3c(Cl)ncnc32)cc1`: the growth in the assay with MOLT-4 leukemia is 7.06% (active); in the assay with SR leukemia it was -29.2% (active); in the assay on RPMI-8226 leukemia, 59.6%; with OVCAR-8 ovarian, 35.1%; in the assay with OVCAR-5 ovarian, 117%; with SK-OV-3 ovarian, 90.5%. For the same compound, the growth is -84.5% (active) in the assay on IGROV1 ovarian; -35.4% (active) with OVCAR-3 ovarian; 49.5% in the assay on HS 578T breast; 61% in the assay on NCI/ADR-RES ovarian; 41.1% in the assay on T-47D breast; -73.8% (active) with SW-620 colon. Moreover, the growth is 25.7% with MCF7 breast, 33.6% with HCT-116 colon, 82.6% in the assay on HCC-2998 colon and 46.3% in the assay on KM12 colon.
On to `C[CH2][Sn]([Cl])([Cl])[CH2]C.Oc1ccccc1C=NCCN=Cc1ccccc1O`, for which the growth with MOLT-4 leukemia was 86.1%; in the assay on SR leukemia, 103%; in the assay with RPMI-8226 leukemia it was 91.9%; in the assay with OVCAR-8 ovarian, 100%; in the assay on OVCAR-5 ovarian it was 104%; in the assay with SK-OV-3 ovarian it was 101%. Also, the growth in the assay with IGROV1 ovarian is 98.9%; in the assay with OVCAR-3 ovarian, 103%; with HS 578T breast, 100%; in the assay with NCI/ADR-RES ovarian it was 106%; in the assay with T-47D breast it was 90%; with BT-549 breast it was 117%. The growth was 108% with MDA-MB-435 melanoma; 99.7% in the assay on SW-620 colon; 131% in the assay on MCF7 breast; 112% with HCT-116 colon; 106% in the assay with KM12 colon.
